Our source for the Potency and activity change, negative = inhibition values is PubChem BioAssay (Tox21).

Records with an inconclusive call do not appear. Where a call stands in place of a potency, no number is given. Calls of active or inactive are those of the source. The call rests on the fitted dose curve; in most records, active means well fitted inhibition curve with a large enough effect in the repeat runs; inconclusive means weak or mixed curves; inactive means no such curve, though single readings can be large or run the other way.
Potency means the concentration at half of the fitted maximal effect.

Chain of Cytochrome P450 3A4 (Homo sapiens) (P08684 whole entry, looked up): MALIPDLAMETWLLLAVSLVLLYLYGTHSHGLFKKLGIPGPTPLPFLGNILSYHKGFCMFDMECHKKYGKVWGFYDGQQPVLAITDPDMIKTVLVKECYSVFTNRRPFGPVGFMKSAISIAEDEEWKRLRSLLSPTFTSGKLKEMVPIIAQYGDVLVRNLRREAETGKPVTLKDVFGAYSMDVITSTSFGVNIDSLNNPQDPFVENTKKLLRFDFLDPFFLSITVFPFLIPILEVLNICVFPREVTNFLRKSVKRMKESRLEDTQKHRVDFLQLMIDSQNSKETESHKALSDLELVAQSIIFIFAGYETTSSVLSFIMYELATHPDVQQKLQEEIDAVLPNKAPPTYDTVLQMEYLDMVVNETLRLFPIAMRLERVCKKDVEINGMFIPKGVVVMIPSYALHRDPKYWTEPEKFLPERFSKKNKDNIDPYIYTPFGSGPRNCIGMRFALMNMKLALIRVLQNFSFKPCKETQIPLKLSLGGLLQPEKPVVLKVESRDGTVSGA

This experiment has as its target Cytochrome P450 3A4 (Homo sapiens) (UniProt P08684). The experiment in a line: Cytochrome P450 Family 3 Subfamily A Member 4 (CYP3A4) small molecule antagonists: luciferase reporter qHTS assay (AID 1671201). Further: nearly all actives have a fitted effect of over 50% in size. To be noted: P450-Glo CYP3A4 enzyme, luciferin luminescence, 1 h; series mostly up to 115 µM. In a few lines: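 Room-temperature assay throughout: 10 min compound–enzyme/substrate preincubation, 1 h reaction after NADPH regeneration solution, 20 min detection. Luciferin formed from proluciferin substrate is quantified by luminescence.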
Take `O=C(O)CNC(=O)c1ccc(CO)o1`: the Potency entry is “inactive”. Same read-out and setting: the entry for `O=C(O)CNC(=O)c1ccccc1` is “inactive”; for `Nc1ccn([C@@H]2O[C@H](CO)[C@@H](O)C2(F)F)c(=O)n1` it is “inactive”. Same read-out and setting: next, `CN(C)CCN(C)CCN(C)C`: “inactive”; `C[C@@H]1CCC[C@H](C)N1`: “inactive”.

For the molecule `CC(C)[C@H]1CC[C@@H](C)CC1=O`, the Potency result was “inactive”. Same read-out and setting: next, `CCCC[N+](C)(CCCC)CCCC`: “inactive”; `O=Cc1cccc(Br)c1`: 81.7 µM (active); `CN1C(C)(C)CC(O)CC1(C)C`: “inactive”.

With `c1ccc(CCc2ccccc2)cc1`, the Potency result is “inactive”. The same measure, in the same setting: the entry for `CC(C)C1CCC(O)CC1` (configuration not stated) is “inactive”; for `CCCC(C)C(=O)OCC` (configuration not stated) it is “inactive”; for `CCNS(=O)(=O)c1ccc(C)cc1` it is “inactive”. Regarding `CC(N)C12CC3CC(CC(C3)C1)C2` (configuration not stated), the Potency result is “inactive”. On the same count and under the same terms, next, `CCCCCCCCCCCCCCC(=O)O`: “inactive”; `O=S(=O)(O)c1cccc(S(=O)(=O)O)c1`: “inactive”.

In the case of `CC(=O)N1C[C@H](O)C[C@H]1C(=O)O`, the Potency entry was “inactive”. On the same count and under the same terms, the entry for `NC(=O)N[C@@H](CCC(=O)O)C(=O)O` is “inactive”; for `CC(C)C(=O)OC(=O)C(C)C` it is “inactive”. For `CC(C)c1ccc2ncccc2c1`, the Potency entry is “inactive”.

With `CC(=O)c1cnccn1`, the Potency result is “inactive”. Same read-out and setting: next, `CN1CC(=O)N/C1=N/C(=O)Nc1cccc(Cl)c1`: “inactive”; `CC(C)CC(C)(N)C#N` (configuration not stated): “inactive”; `CC1(C)OC[C@@H](COC(=O)CCc2ccc(OC[C@@H](O)CNCCNC(=O)N3CCOCC3)cc2)O1`: “inactive”.

As for `CC1=NS(=O)(=O)c2cc(Cl)ccc2N1`, the Potency entry is “inactive”. For the molecule `CNCCO`, the Potency result was “inactive”. As to `C[C@H]1C[C@H]2[C@@H]3CCC4=CC(=O)C=C[C@]4(C)[C@H]3C(=O)C[C@]2(C)[C@@]1(O)C(=O)CO`, the Potency entry was “inactive”. The same measure, in the same setting: the entry for `CC1=CCC(O)(C(C)C)CC1` (configuration not stated) is “inactive”; for `CO[C@@]1(NC(=O)CSC[C@@H](N)C(=O)O)C(=O)N2C(C(=O)O)=C(CSc3nnnn3C)CS[C@@H]21` it is “inactive”.

Turning to `CCC(C)(CCCC(C)C)OC(C)=O` (configuration not stated), the Potency entry is “inactive”. The same measure, in the same setting: the entry for `CC(=O)Nc1ccc(OCC(O)CNC(C)C)cc1` (configuration not stated) is “inactive”. As to `CCCCCCCCCCOc1cc2c(=O)c(C(=O)OCC)c[nH]c2cc1OCC`, the activity change, negative = inhibition is 13.5% [at 10.5 µM] (inactive).
